Records with an inconclusive call do not appear. Unmarked numbers belong to inactive results. The call rests on the fitted dose curve; tested in HEK293 reporter line.
Assay: qHTS for Inhibitors of the Functional Ribonucleoprotein Complex (vRNP) of Lassa (LASV) Arenavirus: LASV Primary Screen - GLuc reporter signal (AID 1347082); further: nearly all actives have a fitted effect of over 60% in size
Details: LASV minigenome vRNP, Gaussia luciferase reporter; series mostly up to 57.5 µM; activity change, negative = inhibition: at the top concentration
On the % scale 0 is the no-effect control and ±100 the full control effect.

With `COc1ccc(-c2coc3cc(O[C@@H]4O[C@H](CO)[C@@H](O)[C@H](O)[C@H]4O)c(OC)cc3c2=O)cc1` as the compound, how does the “activity change, negative = inhibition” value read?
Its value is 5.07%.

Which “activity change, negative = inhibition” value does the source give for `N[C@H](CSSC[C@@H](N)C(=O)O)C(=O)O` here?
The value was 1.51%.

For `CC1(C)Oc2cc3oc(=O)ccc3cc2C[C@@H]1O`, which “activity change, negative = inhibition” value is on record?
The value was -16.2%.

For `C=C[C@@H]1CN2CC[C@@H]1C[C@H]2[C@H](O)c1ccnc2ccc(OC)cc12`, which “activity change, negative = inhibition” value is on record?
Its value is -1.77%.

For `COC1[C@@H](O[C@@H]2O[C@H](C)[C@@H](O[C@H]3C[C@@](C)(O)[C@H](OC(=O)CC(C)C)[C@H](C)O3)[C@H](N(C)C)[C@H]2O)[C@@H](CC=O)C[C@@H](C)[C@@H](O)/C=C/C=C/C[C@@H](C)OC(=O)C[C@H]1OC(C)=O` (stereo partly drawn), which “activity change, negative = inhibition” value is on record?
Its value is -1.34% [at 24.7 µM].

For `CCCCCCCCCCCC`, which “activity change, negative = inhibition” value is on record?
The value was -5.91% [at 115 µM].

For `CC1=C(/C=C/C(C)=C/C=C/C(C)=C/C=C/C=C(C)/C=C/C=C(\C)C=O)C(C)(C)CCC1`, which “activity change, negative = inhibition” value is on record?
Its value is 9.19%.

With `CCCCCCCCCCCCCCCCCCCCCCCCCCCCCC` as the compound, how does the “activity change, negative = inhibition” value read?
Its value is -1.22%.

With `CC(=O)OCC(=O)[C@@]1(O)CC[C@H]2[C@@H]3CCC4=CC(=O)C=C[C@]4(C)[C@@H]3[C@@H](O)C[C@@]21C` as the compound, how does the “activity change, negative = inhibition” value read?
Its value is -13.6%.

For `COc1cc(CCc2cc(NC(=O)c3ccc(N4C[C@@H](C)N[C@@H](C)C4)cc3)n[nH]2)cc(OC)c1`, which “activity change, negative = inhibition” value is on record?
The value was -6.66%.

Which “activity change, negative = inhibition” value does the source give for `CC(C)=CCc1c(O)cc(O)c2c1OC(c1ccc(O)cc1)CC2=O` (stereo not drawn) here?
The value was 0.943%.

For `C[N+](C)(C)CCOP(=O)([O-])OC[C@H](O)CO`, which “activity change, negative = inhibition” value is on record?
The value was -4.97%.

With `CC(C)(O)CC[C@H](OC(=O)c1ccccc1)[C@](C)(O)[C@H]1CC[C@@]2(O)C3=CC(=O)[C@@H]4C[C@@H](O)[C@H](O)C[C@]4(C)C3CC[C@]12C` (stereo partly drawn) as the compound, how does the “activity change, negative = inhibition” value read?
The value was 5.8%.

Reference: PubChem BioAssay (NCATS)
